The record followed here is PubChem BioAssay (NCI).

The nature of assay [1]: NCI Yeast Anticancer Drug Screen. Data for the rad50 strain (AID 155).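 Also: 0% = growth of vehicle-only cultures of the same strain.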 To be noted: S. cerevisiae rad50 strain growth inhibition; at 50.0 µM; hits give high values. An outline of the steps:
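Yeast carrying a defined DNA repair defect were exposed to test compounds, and growth was compared with vehicle-treated controls to give percent inhibition.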

A short description of assay [2]: NCI Yeast Anticancer Drug Screen. Data for the mec2-1 strain (AID 157). To be noted: S. cerevisiae mec2-1 strain, at 50.0 µM, hits give high values. Summed up:
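Yeast mec2-1 mutant treated with compound. Readout: growth inhibition vs vehicle controls.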

Assay [3] can be described thus: NCI Yeast Anticancer Drug Screen. Data for the sgs1 mgt1 strain (AID 161).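 Also: 0% = growth of cultures given vehicle only.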 As to conditions: S. cerevisiae sgs1 mgt1 strain, at 50.0 µM, hits give high values. Summed up:
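Inhibition of yeast growth, normalised to vehicle-treated controls, is reported for a strain bearing genetic alterations in DNA damage repair.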

The nature of assay [4]: NCI Yeast Anticancer Drug Screen. Data for the cln2 rad14 strain (AID 165).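 Also: 0% = growth equal to vehicle treated cultures.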 As to conditions: S. cerevisiae cln2 rad14 strain, at 50.0 µM, hits give high values. An outline of the steps: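 cln2 rad14 yeast strain; compound exposure; growth inhibition read vs vehicle controls.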
A short description of assay [5]: NCI Yeast Anticancer Drug Screen. Data for the bub3 strain (AID 167). To be noted: S. cerevisiae bub3 mutant strain, at 50.0 µM, hits give high values. Summed up:
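Compounds were applied to a genetically altered yeast strain carrying a cell-cycle control defect. Growth inhibition was scored against vehicle-treated controls.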

Assay [6] can be described thus: NCI Yeast Anticancer Drug Screen. Data for the mlh1 rad18 strain (AID 175). To be noted: S. cerevisiae mlh1 rad18 strain growth inhibition; at 50.0 µM; hits give high values. An outline of the steps: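 Yeast w/ defined DNA-repair lesions; compound exposure; growth vs vehicle controls → % inhibition.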

Each structure is given as a SMILES string. This is part of a sample that, as a whole, favours compounds with a hit. Of some 79,000 tested, about 15% had one in any assay. A number with no mark means an inactive call. Activity calls are given as the source filed them. Rule as the data show it: active = growth inhibition above about 70%; inactive = the rest.

For `COc1cc2c(cc1OC)C(c1ccc([N+](=O)[O-])c(C)c1)=NCC2`, the growth inhibition is 28.1% in assay [1]; -15.7% in assay [2]; 39.5% in assay [3]; 15.3% in assay [4]; 19.4% in assay [5]; 0.25% in assay [6].

Consider `CCC1(CC)COC2(CCC(C)CC2)OC1`, for which the growth inhibition in assay [1] was -6.4%; in assay [2] it was -2.95%; in assay [3] it was -5.05%; in assay [4] it was -16.1%; in assay [5], -14.7%; in assay [6] it was 7.5%.

Turning to `O=c1ccn(C2OC(CO)C(O)C2Cl)c(=O)[nH]1` (stereo unspecified), the growth inhibition in assay [1] was -6.7%; in assay [2] it was -42.1%; in assay [3], -11.4%; in assay [4] it was 10.2%; in assay [5] it was 4.9%; in assay [6], -14.4%.

`Cc1cccc(NC(=O)NC2CCC(CC3CCCCC3)CC2)c1` (stereo unspecified): the growth inhibition in assay [1] was 16.7%; in assay [2], 5.8%; in assay [3] it was 7.2%; in assay [4], -9.6%; in assay [5], -1.55%; in assay [6] it was 7.65%.

For `CN1c2ccccc2C(=O)NC12CCN(Cc1ccccc1)CC2`, the growth inhibition in assay [1] was -30.2%; in assay [2], -16.3%; in assay [3], -12.8%; in assay [4], 0.75%; in assay [5], 12.3%; in assay [6], -21.2%.

On to `OCc1ccc(O)c(CO)n1`, for which the growth inhibition in assay [1] was -8.85%; in assay [2], -26.3%; in assay [3] it was -3.35%; in assay [4], 5.4%; in assay [5], -20.6%; in assay [6] it was 7.55%.

On to `CC1=C(/C=C/C(C)=C/C=C/C(C)=C/C=C/C=C(C)/C=C/C=C(\C)C=O)C(C)(C)CCC1`, for which the growth inhibition was -18.2% in assay [1]; 4.85% in assay [2]; -9.4% in assay [3]; -1.4% in assay [4]; 4.75% in assay [5]; 0.8% in assay [6].

For `N#CCCC(CC#N)N1CCN(C(CC#N)CCC#N)CC1` (stereo unspecified), the growth inhibition in assay [1] is -33.5%; in assay [2], -48.9%; in assay [3], -11.8%; in assay [4], -6.3%; in assay [5], -13.1%; in assay [6] it was -19.4%.

On to `CCOC(=O)/C=C1\NCCc2ccccc21`, for which the growth inhibition in assay [1] is -6.85%; in assay [2] it was 1.45%; in assay [3] it was 8.5%; in assay [4] it was 24%; in assay [5], 4.8%; in assay [6], 4.55%.

In the case of `COC(=O)c1c2c(cc3c1CC1(Cc4cc5c(c(C(C)=O)c4C1)CCC5)C3)CCC2` (stereo unspecified), the growth inhibition in assay [1] was -34.1%; in assay [2], -15.5%; in assay [3], -63.8%; in assay [4], -4.1%; in assay [5], -20.7%; in assay [6] it was -41.5%.

Consider `N#CCCN(CCC#N)c1ccc(/C=C2\N=C(COc3ccc(Cl)cc3Cl)OC2=O)cc1`, for which the growth inhibition in assay [1] is -12.9%; in assay [2], -10%; in assay [3], -14.8%; in assay [4], 0.7%; in assay [5], 6.8%; in assay [6], -4.3%.

`COc1cc(C2SCC(=O)N2NC(=O)c2ccc(NC(C)=O)cc2)cc(OC)c1OC` (stereo unspecified): the growth inhibition in assay [1] is -11.8%; in assay [2], -3.95%; in assay [3], -5.2%; in assay [4] it was 6.15%; in assay [5], -12.4%; in assay [6], -12.2%.

For the compound `O=C1c2ccccc2C(=O)N1Cc1ccccc1`, the growth inhibition in assay [1] was 3.55%; in assay [2], -16.9%; in assay [3] it was 6.6%; in assay [4] it was 27.4%; in assay [5], 0.45%; in assay [6] it was 6.7%.

Regarding `CC(=O)OC1C(COC(N)=O)OC(n2c(-c3ccc(C)cc3)cc(-c3ccccc3)c(C#N)c2=O)C(OC(C)=O)C1OC(C)=O` (stereo unspecified), the growth inhibition was -18.4% in assay [1]; 7.25% in assay [2]; 4.75% in assay [3]; 22.4% in assay [4]; 26.9% in assay [5]; 11.3% in assay [6].

With `Cc1ccc(S(=O)(=O)NC2(C=O)CCCC3CCCCC32)cc1` (stereo unspecified), the growth inhibition in assay [1] is 33%; in assay [2], 6%; in assay [3], -5.45%; in assay [4], -9.15%; in assay [5], 0%; in assay [6] it was 20.6%.

As to `CC1=C(C(=O)Nc2cc(C)ccn2)CCO1`, the growth inhibition in assay [1] was 4.55%; in assay [2], -11.4%; in assay [3] it was -7.2%; in assay [4] it was -33%; in assay [5] it was 11.7%; in assay [6] it was 15%.

In the case of `CCN(CCO)CCCC(C)Nc1ccnc2cc(Cl)ccc12` (stereo unspecified), the growth inhibition in assay [1] is -43.2%; in assay [2] it was -66.5%; in assay [3], -33.4%; in assay [4], -132%; in assay [5], -45.9%; in assay [6], -63.4%.

For `O=c1[nH]c2ccccc2c2ccc(Br)cc12`, the growth inhibition in assay [1] is 17.4%; in assay [2] it was -6.1%; in assay [3], -2.65%; in assay [4] it was 7.3%; in assay [5], -3%; in assay [6], 18.5%.

Turning to `CCCCCCCCNc1ncnc2[nH]ncc12`, the growth inhibition in assay [1] was 7.15%; in assay [2], 11.3%; in assay [3], 22.1%; in assay [4] it was 6.5%; in assay [5], 47.2%; in assay [6], 13.9%.

With `COc1ccc(-c2oc3cc(OC)ccc3c(=O)c2O)cc1`, the growth inhibition in assay [1] was 22.5%; in assay [2] it was 25.4%; in assay [3], 8.1%; in assay [4], -3.5%; in assay [5] it was -5.1%; in assay [6], 8.25%.

As to `CCC[CH2][Sn]([CH2]CCC)([O]C(=O)c1nccnc1N)[O]C(=O)c1nccnc1N`, the growth inhibition in assay [1] is 92.2% (active); in assay [2], 92.5% (active); in assay [3], 93% (active); in assay [4], 92.2% (active); in assay [5], 90.3% (active); in assay [6], 88.2% (active).
